Screening results: PubChem BioAssay, National Center for Advancing Translational Sciences (NCATS)
Luciferase inh: Firefly luciferase inhibition profiling of diverse chemical library using quantitative high-throughput screening; AID 1347043, 2019; purified P. pyralis luciferase, luminescence, biochemical; Potency, µM (series often up to 115 µM), hits mostly inhibitors; 76,000 tested, 2.5% active; Luciferin 4-monooxygenase (Photinus pyralis), P08659; further: nearly all actives have a fitted effect of over 65% in size
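Luminescence read by CCD imaging after purified firefly luciferase (10nM final) was added to substrate buffer holding 10uM D-luciferin and 10uM ATP, pH 7.5, pre-dosed with compound.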
NIH3T3 tox: Cytotoxic Profiling in NIH 3T3 Cell Line of Diverse Libraries Using Quantitative High-Throughput Screening. Potency, µM (series often up to 96.7 µM), for inactives: top-dose activity change, negative = cytotoxicity, hits mostly inhibitors. 94,000 tested, 4.3% active. NIH 3T3 viability, CellTiter-Glo ATP luminescence, 48-72 h; further: nearly all actives have a fitted effect of over 55% in size
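First NIH 3T3 cells are plated at 400 cells/well; next compound is pinned in; then plates incubate 48 or 72 hr at 37 °C; finally CellTiter-Glo is added and luminescence read after 10 min.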
GPT2 inhibitor: Primary qHTS assay for inhibitors of Glutamate pyruvate transaminase 2 (GPT2); AID 1671188, 2021; 100,000 tested, 0.25% active; Potency, µM (highest dose often 57.7 µM), for inactives: at the highest dose activity change, negative = inhibition, hits mostly inhibitors; Recombinant GPT2, coupled pyruvate oxidase/HRP Amplex Red fluorescence; further: nearly all actives have a fitted effect of over 60% in size
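GPT2 10ng/uL, a-KG 250uM, L-Ala 2mM, HEPES pH7.5 + 0.0001% Tween; 30 min RT. Then Amplex mix (PO/HRP/ThPP), 30 min RT dark, fluorescence. AOA 50uM used as positive control.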
HEK293 tox: Cytotoxic Profiling in HEK 293 Cell Line of Diverse Libraries Using Quantitative High-Throughput Screening; HEK 293 viability, ATP luminescence (CellTiter-Glo), 48-72 h; Potency, µM (doses to about 115 µM), inactives show at the top dose activity change, negative = cytotoxicity, usual class: inhibitors; 94,000 tested, 6.6% active; AID 1345083, 2018; further: nearly all actives have a fitted effect of over 60% in size
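ATP-coupled CellTiter-Glo luminescence served as viability read-out, recorded 10 min after reagent addition at room temperature. HEK 293 cells, 250 cells/well, had been incubated with pintool-transferred compound for 48 or 72 hr at 37 degree Celsius.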
hNpr1 antagonist: Natriuretic polypeptide receptor (hNpr1) antagonism - Primary qHTS; HEK293 hNpr1 GloSensor cGMP, ANP-stimulated luminescence; Potency, µM (titrated, usually from 46.3 µM), for inactives: at the top dose activity change, negative = inhibition, hits mostly inhibitors; 76,000 tested, 1.6% active; calls by dose curve; further: nearly all actives have a fitted effect of over 60% in size
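Compound pre-incubated 30 min at room temperature on GloSensor-loaded HEK293 cells stably carrying hNpr1 and the pGS-40F cGMP biosensor. Stimulation uses hNppA at 0.1 nM final; luminescence is taken at baseline and 20 min post-agonist.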
* marks the source's active call; other numbers are inactive results; i = inactive; ? = inconclusive; · = no result shown; ! = not active in a repeat; [ ] = another dose, or the depositor's remark. Sampled rows, rich in hits. Any-hit rate of the full collection: about 10%. Unless noted, the call rests on the fitted dose curve; in most records, active means well fitted curve in the direction sought with a large enough effect; inconclusive means small, poorly fitted or top-dose-only effect, or another doubt; inactive means no such curve, though single readings can be large; an effect the other way counts as inactive or inconclusive. On the % scale 0 is the no-effect control and ±100 the full control effect; potency means the concentration at half of the fitted maximal effect.

SMILES	Luciferase inh	NIH3T3 tox	GPT2 inhibitor	HEK293 tox	hNpr1 antagonist
O=C1[C@@H]2C[C@@H](CN2C2CCCC2)Oc2ccccc2N1Cc1ccccc1	i	?	-19%[88.5 µM]	100µM*	-29%[70.6 µM]
Cc1ccc(-c2ccc(C=O)cc2)cc1Cl	·	?	2%[88.5 µM]	?	·
CN(C)CCCOCC1(C)COc2ccc(C(=O)N3CCOCC3)cc2N1 (stereo not drawn)	i	?	-20%[88.5 µM]	4%[172 µM]	-1%[70.6 µM]
O=C(c1ccc(Cl)cc1)N1CC2(CCCN(Cc3ccccn3)C2)Cc2ccccc21 (stereo not drawn)	·	?	i	32µM*	·
CC1=C[C@@H](CNC(=O)COc2ccccc2)[C@H](C(C)C)C[C@H]1CC(=O)NCc1cccnc1	i	?	4%	?	-22%
CC(=O)Nc1ccc(S(=O)(=O)N[C@H]2CO[C@H]3[C@@H]2OC[C@@H]3n2nnnc2Oc2cccc(N(C)C)c2)cc1	i	-16%	-13%	-12%	6%
Cc1ccccc1-c1[nH]nc2ncc(-c3ccc(F)cc3)nc12	22µM*	?	i	45µM*	-15%[70.6 µM]
CC(C)C[C@@H]1N[C@H](C(=O)NCCOc2ccccc2)Cc2cn(C)c3cccc1c23	i	32µM*	?	40µM*	-22%[70.6 µM]
O=S(=O)(c1cccnc1)N1CC[C@@H]2COCCN(Cc3cccnc3)[C@@H]2C1	·	5%	i	i	·
CCc1nc2c(c(-c3ccc(Cl)cc3)n1)CCN(C(=O)c1ccccc1F)CC2	i	-22%	i	-22%	0%
COc1ccccc1-c1nc(C(=O)NCCc2ccc(Cl)cc2)n2ccncc12	·	28µM*	4%	?	·
COc1ccccc1-c1ccc(C(=O)N2CCC(C(=O)NCc3ccccc3)CC2)cc1	·	?	-5%	?	·
O=C(c1cccnc1)N1CCC(N2CC3CC(C2)[C@H]2CCCC(=O)N2C3)CC1 (stereo partly drawn)	i	i	i	0%	-4%
CCCc1nc(NCc2ccc(-c3noc(C)n3)cc2)c2cnn(C)c2n1	i	?	-1%	18µM*	11µM*
O=C(NCCCc1ccccc1)c1cn2cc(-c3ccc(F)cc3)sc2n1	·	20µM*	-16%	?	·
CC(=O)N1CCC(N2CC[C@@H](CO)N(C)c3ncccc3C2)CC1	i	45µM*	4%[88.5 µM]	?	6%[70.6 µM]
CC1Oc2ccc(NC(=O)c3ccccc3)cc2CN(Cc2ccc(Cl)cc2)C1=O (stereo not drawn)	i	?	i	8.9µM*	-18%
Cc1nc(-c2ccc(C(C)N3CCCCC3)cc2)c(C#N)cc1C(=O)O (stereo not drawn)	i	-1%	3%	?	6%
COCC(=O)N1CCN(c2nccc(Nc3ccccc3F)n2)CC1	·	-20%	-5%	2%	·
O=C(NCC1CCCCC1)C1CCc2nc(N3CCN(C(=O)C4CCC4)CC3)sc2C1 (stereo not drawn)	i	-11%	i	-38%	8%
O=C(Nc1ccc2ncnc(N3CCCCC3)c2c1)c1ccccc1Cl	i	?	-7%	?	-16%
Cn1ncc(N2CCC(NC(=O)CCC3CCCC3)CC2)cc1=O	i	-8%	-2%	-1%	7%
Cc1ccc2nc(CO[C@H]3CN(Cc4ccc(Cl)cc4)C[C@H]3F)[nH]c2c1	i	?	-9%[88.5 µM]	89µM*	?
O=C1Nc2ccc(-c3cccc(C(F)(F)F)c3)cc2C(=O)N2CCN(C(=O)c3ccccc3)C[C@H]12	?	?	-1%	20µM*	?
Cc1ccc(N)cc1O	·	·	11µM*	·	·
SMILES	Luciferase inh	NIH3T3 tox	GPT2 inhibitor	HEK293 tox	hNpr1 antagonist
Cc1nnc(-c2cc(-c3cccc(F)c3)ccn2)n1CCc1ccccc1	i	?	4%[88.5 µM]	?	1%[70.6 µM]
O=C(C1CCCN(C(=O)C2CC2)C1)N1CCC(N2Cc3cccn3C2=O)CC1 (stereo not drawn)	·	-15%	-7%	-3%	·
COc1ncccc1-c1nccc2c(=O)cc(-c3ccncc3)oc12	i	28µM*	?	-25%[172 µM]	13%[70.6 µM]
COc1cc(F)ccc1CNCc1cccnc1N1CCOCC1	i	i	-9%	4%	3%
CCOc1ccc2c(n1)CCN(C(=O)Nc1cccc(CC)c1)C2	?	?	i	?	-30%
Cn1ccc2cc(-c3csc(CN4CC(C)(NC(=O)C5CC5)C4)n3)ccc21	?	?	0%[88.5 µM]	?	?
COc1ccccc1NC(=O)N1CCC(N2CC3CC(C2)[C@H]2CCCC(=O)N2C3)CC1 (stereo partly drawn)	i	-7%	2%	-10%	-3%
CCOC(=O)Nc1ccc(NCc2ccc(F)cc2)nc1N	·	·	10µM*!	·	·
O=C(N[C@H]1CCN2C(=O)c3cc(Br)ccc3NC(=O)[C@@H]2C1)c1ccco1	i	89µM*	-5%[88.5 µM]	?	2%[70.6 µM]
O=C(Nc1cnc(-c2ccccc2)nc1)c1ccco1	11µM*	-3%	i	-5%	-13%
COc1cc(NC(=O)Cn2ccn3nc(-c4ccccc4)c(CO)c3c2=O)cc(OC)c1OC	i	?	i	32µM*	-1%
COC1CCN(C(=O)Cc2c[nH]c3ncc(-c4ccccc4)cc23)CC1	?	?	i	-1%[172 µM]	-3%[70.6 µM]
Cc1cc(C)n(CCC(=O)N2CC(Oc3cccc(-c4nc(-c5ccccc5)no4)c3)C2)n1	28µM*	40µM*	i	?	?
Cc1ccc(CN2CCN(c3nc(C)ccc3C#N)CC2CCO)cc1 (stereo not drawn)	i	-26%	i	?	-3%
CC(C)C[C@@H]1N[C@H](C(=O)NCc2ccco2)Cc2cn(Cc3nccn3C)c3cccc1c23	i	?	-2%	32µM*	-13%
Cc1ccc(-c2cccc(CN3CCCC3C(=O)N3CCC(C#N)CC3)c2)cc1Cl (stereo not drawn)	·	32µM*	·	40µM*	·
COc1ccc(CC(=O)NC2CCCc3c2[nH]c2c(Cl)cccc32)cc1OC (stereo not drawn)	i	13µM*	i	28µM*	?
